# Screening data: PubChem, National Center for Advancing Translational Sciences (NCATS)
# TGFb SMAD3 inh = inhibitors of TGF-b signaling; actives 1.2% (n = 410,000); AID 588855; HepG2 CAGA-GFP TGF-b/SMAD3 reporter, GFP fluorescence, 18 h; TGF-beta stimulated, 500 pg/mL final; Potency, µM (highest dose often 46.1 µM), without a hit: at the highest dose activity, negative = inhibition, usual class: inhibitors; also: % is scaled to controls: 0 for no effect and ±100 for the full control effect; nearly all actives have a fitted effect of over 65% in size
#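 HEPG2 CAGA-GFP, 1000 cells/well; 2 h settle, 37 C; cpd via pin tool; TGF-b 500 pg/mL final; 18 h, 37 C; GFP imaging ex488/em500-530; %Activity normalised to -TGF-b and +DMSO controls; CRC fit, curve class.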
# HT1080 IDH1KD tx = kills HT-1080 cells with IDH1 knockdown | HT-1080 IDH1 knockdown viability, ATP luminescence, 48 h | Potency, µM (highest dose often 46.1 µM), for the others: at the highest dose activity, negative = toxicity, actives largely listed as cytotoxic | actives 2% (n = 360,000);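 also: 0% = DMSO wells and -100% = cell-free medium wells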
#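 Cytotoxicity counter-line: IDH1KD HT-1080, 48 h, CellTiter-Glo. Curves classed by r2, magnitude and activity.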
# TDP1 cell noCPT = qHTS for Inhibitors of human tyrosyl-DNA phosphodiesterase 1 (TDP1): qHTS in cells in absence of CPT; Potency, µM (series often up to 46.2 µM), inactives show at the top dose activity change, negative = growth inhibition, most hits filed as inhibitors; AID 686978, 2013; actives 15% (n = 420,000); DT40 Tdp1-/- hTDP1 cells, no CPT, ATP luminescence, 48 h; also: % is scaled to controls: 0 for no effect and ±100 for the full control effect; nearly all actives have a fitted effect of over 55% in size
#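 DT40 Tdp1-/-;hTDP1 cells, no CPT (DMSO vehicle only), 400 cells/well; compounds pin-transferred; ≥48 hr, 37 °C; CellTiter-Glo 30 min RT dark, luminescence read.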
# HepG2 viability = kills HepG2 cells in TGF-b inhibitor counter-screen; Potency, µM (doses to about 46.1 µM), inactives show top-dose activity change, negative = cytotoxicity, hits mostly cytotoxic; HepG2 CAGA-GFP viability, ATP luminescence, 18 h; AID 588856; actives 0.76% (n = 410,000)
#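 CellTiter-Glo luminescence gave cytotoxicity after 18 hours at 37 degrees C. The cells were HepG2 CAGA-GFP in 1% FBS DMEM, stimulated with 500 pg/mL TGF-beta after compound addition. %Activity was normalised to no-cell wells (complete cell-killing) and DMSO (no toxicity), and curves were fitted and classified.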
# HT1080-NT tox = kills 2HG-producing HT-1080-NT fibrosarcoma cells. HT-1080-NT fibrosarcoma viability, CellTiter-Glo ATP luminescence, 48 h. Potency, µM (doses to about 46.1 µM), for inactives: top-dose activity, negative = less viability, most hits filed as cytotoxic. actives 1.6% (n = 360,000);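 also: NT is the 2HG producing partner of a matched IDH1 knockdown line; 0% = DMSO-treated cells and -100% = media-only wells without cells; nearly all actives have a fitted effect of over 55% in size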
#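 HT-1080-NT; 750 cells/well; 5% FBS RPMI; 48 h compound, 37 degrees C; CellTiter-Glo luminescence; curve fitting and curve-class assignment.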
# DT40 TDP1 CPT = DT40-hTDP1 cell growth loss with CPT; Potency, µM (doses to about 46.2 µM), for inactives: at the top dose activity change, negative = growth inhibition, usual class: inhibitors; actives 12% (n = 420,000); chicken DT40 Tdp1-/-;hTDP1 cells + 20 nM CPT, ATP luminescence, 48 h; also: % is scaled to controls: 0 for no effect and ±100 for the full control effect; nearly all actives have a fitted effect of over 55% in size
#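 Cell growth measured by CellTiter-Glo luminescence after a minimum 48 h, 37 C compound exposure with 20 nM CPT in Tdp1-knockout DT40 cells stably expressing hTDP1, seeded 400/well; qHTS titration format.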
# * = called active by the depositor; ? = inconclusive; . = not tested or not shown; [ ] = dose if it differs, or a comment. The list is not random: actives were taken first. Their share in the collection is about 17%. Calls follow the shape of the dose curve; as a rule, active = well fitted curve in the direction sought with a large enough effect; inconclusive = small, poorly fitted or top-dose-only effect, or another doubt; inactive = no such curve, though single readings can be large; an effect the other way counts as inactive or inconclusive. Potency is read from the fitted curve at half-maximal effect.
SMILES,TGFb SMAD3 inh,HT1080 IDH1KD tx,TDP1 cell noCPT,HepG2 viability,HT1080-NT tox,DT40 TDP1 CPT
Cn1c(=O)c2c(nc(SCc3cccnc3)n2Cc2ccccc2)n(C)c1=O,-2%,-22%,?,-42%,-22%,?
O=c1[nH]c(-c2ccccn2)nc(C(F)(F)F)c1Br,-5%,?,4.6µM*,-8%,?,6.5µM*
COc1ccc(-c2cc(C(F)F)n3ncc(C(=O)Nc4ccc(C(=O)N5CCOCC5)cc4)c3n2)cc1,-13%,10%,3.3µM*,-20%,2%,10µM*
CCCCN(CC)C(=O)CSc1c2c(nc3ccc(Cl)cc13)CCCC2,?,.,16µM*,-90%,.,7.3µM*
O=C(Cc1cccc(NC(=O)C2CCCN(C(=O)C3CCCC3)C2)c1)Nc1ccc(C(=O)N2CCCCC2)cc1 (centres undefined),-10%,-1%,?,-10%,1%,?
Cc1nc(C(=O)O)cc([N+](=O)[O-])c1C,-1%,-3%,?,-3%,3%,-19%
CC1CCC(C(C)C)C(OCC(O)CNC(C)(C)C)C1 (centres undefined),0%,-2%,?,-15%,-19%,?
Cc1ccccc1NS(=O)(=O)c1cccc(-c2nnc(-c3ccccc3)o2)c1,?,1%,-39%,-27%,19%,-48%
CCc1ccc(NC(=O)[C@H](CSCc2ccccc2)N2Cc3ccccc3C2=O)cc1,-5%,.,?,-9%,.,-20%
COc1ccc2c(Sc3ccccc3)c(C(=O)NCCc3ccc(Cl)cc3)[nH]c2c1,-9%,.,?,-1%,.,?
Cc1ccc(NC(=S)Nc2ccc(Cl)c(Cl)c2)c(OC(F)F)c1,?,5%,18µM*,-31%,-2%,21µM*
O=C(O)C1c2ccccc2Cc2ccccc21,3%,-7%,2%,-3%,-1%,-4%
Cc1cc(C(=O)N/N=C/c2c(C)[nH]n(-c3ccccc3)c2=O)n[nH]1,28%,-23%,?,-15%,-26%,21µM*
Cc1ccc(-c2cn3c(n2)sc2cc(C(=O)N4CCCCC4)ccc23)cc1,-21%,.,16µM*,-33%,.,-79%
Cc1nc2ccc(NC(=O)c3cc(S(=O)(=O)N(C)c4ccccc4)ccc3Cl)cc2s1,-19%,-21%,1.8µM*,-6%,?,1.8µM*
CC(=O)NCCN1C(=O)S/C(=C\c2cccs2)C1=O,-7%,23%,-9%,3%,6%,5%
COc1ccccc1CCNS(=O)(=O)c1ccc(N2CCCCS2(=O)=O)cc1,-26%,.,21µM*,-17%,.,23µM*
CC(=O)Nc1ccc(-c2nnc3n(Cc4ccc(C)cc4)c(=O)c4ccccc4n23)cc1,6%,.,-20%,-17%,.,-21%
Cc1cc(C(=O)Nc2ccncc2)c(C)o1,-6%,-6%,?,-5%,-1%,?
COc1cccc(CNC(=O)COc2cc3c(c4oc(=O)cc(C)c24)CCC(C)(C)O3)c1,-22%,-5%,16µM*,-37%,-1%,21µM*
CCCn1c(NC(=O)c2ccc(Cl)c(S(=O)(=O)N3CCCC3)c2)nc2ccccc21,-7%,?,16µM*,-16%,?,23µM*
O=C1[C@@H]2[C@@H]3C[C@@H]([C@H]4ON=C(c5ccc(Cl)cc5)[C@@H]34)[C@@H]2C(=O)N1C1CCCCC1,?,-8%,9.2µM*,0%,-2%,16µM*
CCCCCNc1nc(NCCCO)c(C#N)c2c1CN(C)CC2,-2%,0%,?,-4%,-12%,?
COc1cccc(CC(=O)n2nc(N)c3cc4ccc(OC)cc4nc32)c1,-23%,-1%,-27%,-1%,4%,-10%
COc1ccc(CCNC(=O)c2cccc(S(=O)(=O)N3CCOCC3)c2)cc1OC,0%,4%,1%,1%,10%,-5%
CN(C)c1ccc(C(=O)N2CCCC(Cn3cc(C(=O)N4CCCC4)nn3)C2)cc1 (centres undefined),.,.,-11%,.,.,1%
COc1cc(SC)ccc1C(=O)N1CCCc2ccccc21,-11%,-8%,?,-17%,?,?
